HIV Env fusion: HIV envelope-mediated fusion inhibition; HeLa-JRFL Env/CEM21 cell fusion, luciferase; inhibition, % at 12.3 µM; 360,000 compounds, 1.1% hits;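 active = mean replicate inhibition score of at least 50 and every replicate individually at or above 50; inconclusive = only one of the two criteria met; inactive = mean below 50 and not all replicates reaching 50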
esBAF inh: blocks esBAF chromatin remodeling in mouse ES cells; 350,000 compounds, 2% hits; Bmi1-luciferase knock-in reporter, 24 h; 100% = twice the neutral-well signal; reporter increase, % at 12.5 µM; AID 602393; in the data active = activation above about 40%; inconclusive = no clear call, values can overlap the other calls;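 note: a rise in the Bmi1 reporter signal indicates esBAF inhibition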
MITF act: activators of MITF-driven TRPM1 promoter activity in SK-MEL-5 cells. AID 588334. 300,000 compounds, 0.75% hits. SK-MEL-5 TRPM1-promoter luciferase, 24 h; % of positive control, neutral wells = 0. activation, % at 12.5 µM;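 active = mean activation of at least 80% with every replicate also reaching 80%; inconclusive = mean reaches 80% but some replicate falls short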
Wnt bcat act: activators of Wnt/beta-catenin signaling | Wnt/beta-catenin reporter cell assay, activator, plate reader | activation, % at 9.35 µM | 300,000 compounds, 1.2% hits | AID 743398; in the data active = activation above about 30%, passing the limit was not always enough; inconclusive = no clear call, values can overlap the other calls
miR122 inh: miR-122 inhibition in Huh7 cells; Huh7 miR-122 Renilla luciferase sensor, 48 h; neutral wells = 0, positive control = 100; activation (reporter increase), % at 12.5 µM; 340,000 compounds, 0.3% hits; AID 602342;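 active = mean replicate activation score at least 90 and every replicate individually at or above 90; inconclusive = only one of the two criteria met; inactive = neither criterion met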;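 note: higher luciferase means less miR-122 activity so hits act as miR-122 inhibitors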
Ring1 derepress: confirmation of esBAF inhibitors: Ring1 de-repression in mouse ESCs | 550 tested, under 10 active | shares compounds with esBAF inh | mouse ESC E14, Ring1 mRNA RT-qPCR fold change | fold change at 33 µM | AID 743176;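 active = Ring1 gene expression raised more than 2-fold over untreated cells in both replicates at either tested dose; inconclusive = only one replicate above 2-fold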;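 note: Ring1 transcript normalised to actin housekeeping signal by TaqMan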
esBAF Fgf4 qPCR: confirmation of esBAF inhibitors: Fgf4 repression in mouse ESCs; mouse ESC E14, Fgf4 mRNA qPCR fold change; active compounds read low; 550 compounds, 4% hits; Fgf4 expression fold change at 33 µM; shares compounds with esBAF inh;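 active = Fgf4 expression under 0.8 fold of control in both repeat measurements at one or both tested doses; inconclusive = under 0.8 fold in just a single repeat measurement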;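 note: Fgf4 transcript normalised to actin in duplex TaqMan qPCR; cells exposed to compound for 24 h before lysis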
Bmi1 derepress: esBAF inhibition confirmed by Bmi1 de-repression | 550 tested, under 10 active | shares compounds with esBAF inh | fold change at 33 µM | AID 743180 | mouse ESE14 ES cells, Bmi1 mRNA qPCR fold; active compounds read high;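 active = Bmi1 expression fold change above 6 at either tested concentration, seen in replicate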;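 note: higher fold means more Bmi1 de-repression and stronger esBAF inhibition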
A549 tox SP: cytotoxicity in A549 cells; plate reader; cell viability change % (negative = cytotoxic), % at 25 µM, hits read low; AID 743188; shares compounds with esBAF inh; 550 tested, under 10 active; call rule not given here
HepG2 cytotox SP: kills or reduces viability of HepG2 cells | shares compounds with esBAF inh | 550 compounds, 4% hits | AID 743189 | HepG2 cytotoxicity, plate reader; active compounds read low | activity change, negative = inhibition, % at 25 µM; in the data active = activity change below about -50%
HEK293 cytotox SP: HEK293 cell cytotoxicity at single point; shares compounds with esBAF inh; plate reader; activity change, negative = inhibition, % at 25 µM, hits read low; 550 compounds, 3% hits; AID 743190; in the data active = activity change below about -38%, passing the limit was not always enough
A number is an active result; 0 = inactive; ? = inconclusive; - = no result given. Only some compounds are listed: those with a hit (about 3.4% of all), similar ones and a draw of the others.

SMILES | HIV Env fusion | esBAF inh | MITF act | Wnt bcat act | miR122 inh | Ring1 derepress | esBAF Fgf4 qPCR | Bmi1 derepress | A549 tox SP | HepG2 cytotox SP | HEK293 cytotox SP
CC(=O)Nc1cc2c3c(cccc3c1)-c1ccccc1-2 | 0 | 70 | 0 | 0 | 0 | 0 | ? | 0 | 0 | 0 | 0
CCC(=O)N1C[C@H](O)COC[C@@H]2O[C@H](CC(=O)NCc3cc(F)cc(F)c3)CC[C@H]21 | 0 | 0 | - | - | 0 | - | - | - | - | - | -
CCCCNC(=O)C1(C)CCCCN1C(=O)c1ccno1 (stereo unspecified) | 0 | 0 | - | 0 | 0 | - | - | - | - | - | -
COC(=O)C(Cc1ccc(OC(=O)c2ccc(Cl)cc2)cc1)N1Cc2ccccc2C1=O (stereo unspecified) | - | 72 | 0 | 0 | 0 | 0 | 0 | 0 | 0 | 0 | 0
C[C@@H]1CN([C@@H](C)CO)C(=O)c2cccc(NS(=O)(=O)c3ccccc3)c2O[C@@H]1CN(C)S(C)(=O)=O | - | 0 | - | - | 0 | - | - | - | - | - | -
CCN(CC)C(=O)/C=C/c1ccccc1 | 0 | - | 0 | 0 | 0 | - | - | - | - | - | -
Cc1ccc2nc(-c3cccc(Cl)c3)c(Cc3ccsc3)n2c1 | 0 | - | - | 0 | - | - | - | - | - | - | -
NC(=S)n1[nH]c(-c2ccc([N+](=O)[O-])cc2)c(N=Nc2ccc(O)cc2)c1=O | 0 | 0 | - | 0 | 0 | - | - | - | - | - | -
CC(=O)Nc1ccc2c(c1)Cc1c(F)cccc1-2 | 0 | 83 | 0 | 0 | 0 | 0 | ? | 0 | 0 | 0 | 0
Cc1csc(NC(=O)Nc2ccc(Cl)cc2)n1 | 0 | 60 | 0 | 0 | 0 | 0 | 0 | 0 | 0 | 0 | 0
CN(C)c1ccc(-c2csc(C(O)c3ccc(F)cc3)n2)cc1 (stereo unspecified) | 0 | 82 | - | 0 | 0 | 0 | 0 | 0 | 0 | 0 | 0
Cc1cc(-c2nnco2)c(C)n1-c1ccccc1 | - | 54 | 0 | 0 | 0 | 0 | 0 | 0 | 0 | 0 | 0
CCCc1nc2c3ccccc3ccn2c1Cc1ccc(C)cc1 | 0 | 101 | - | 0 | 0 | 0 | 0 | 0 | 0 | -56 | 0
COc1cccc(OCc2cc(C(=O)N(C)C3CCCCC3)no2)c1 | 0 | 80 | - | 0 | 0 | 0 | 0 | 0 | 0 | 0 | 0
CCN(CC)c1ccc(C(=O)NNC(=O)CCNC(=O)c2ccccc2)cc1 | - | 0 | 0 | 0 | 0 | - | - | - | - | - | -
CNC[C@H]1Oc2ccc(NS(=O)(=O)c3ccc(OC)cc3)cc2CC(=O)N([C@H](C)CO)C[C@H]1C | 0 | 0 | - | - | 0 | - | - | - | - | - | -
C[C@@H]1CN([C@H](C)CO)C(=O)c2cccc(NC(=O)C3CCOCC3)c2O[C@H]1CN(C)Cc1ccc2c(c1)OCO2 | 0 | 0 | - | - | 0 | - | - | - | - | - | -
O=C(N/N=C/c1ccc(Cl)cc1)Nc1ccccc1 | 0 | 59 | 95 | 0 | 0 | 0 | 0 | 0 | 0 | 0 | 0
CN(C)C(=O)C[C@@H]1C[C@H]2c3cc(NC(=O)NC4CCCCC4)ccc3O[C@H]2[C@@H](CO)O1 | 0 | 0 | - | - | 0 | - | - | - | - | - | -
COc1c(C(=O)NNC(=O)c2ccccc2)csc1Br | 0 | 56 | 0 | 39 | - | 0 | 0 | 0 | 0 | 0 | 0
Cc1ccc(-n2c(C)csc2=N)cc1 | 0 | 0 | 0 | - | - | - | - | - | - | - | -
O=C(NCC[C@@H]1CC[C@@H](NS(=O)(=O)c2ccccc2)[C@@H](CO)O1)c1ccc2c(c1)OCO2 | 0 | 0 | - | - | - | - | - | - | - | - | -
Cn1c(-c2ncc(F)cc2F)cc2onc(-c3c(F)cccc3Cl)c2c1=O | 0 | 91 | 87 | 40 | 0 | 0 | ? | 0 | 0 | 0 | 0
O=C(NCCc1ccncc1)[C@H]1N[C@H]2c3ccc(/C=C/c4ccccc4)c(=O)n3C[C@H]2[C@@H]1CO | 0 | 0 | - | - | - | - | - | - | - | - | -
COc1cc(C)ccc1OCc1cc(C(=O)N2CCN(C3CCCCC3)CC2)no1 | 0 | 61 | 0 | 0 | - | 0 | 0 | 0 | 0 | 0 | 0
SMILES | HIV Env fusion | esBAF inh | MITF act | Wnt bcat act | miR122 inh | Ring1 derepress | esBAF Fgf4 qPCR | Bmi1 derepress | A549 tox SP | HepG2 cytotox SP | HEK293 cytotox SP
COc1cccc(OCc2cc(C(=O)N3CCN(C(C)=O)CC3)no2)c1 | 0 | 71 | 0 | 0 | 0 | 0 | 0 | 0 | 0 | 0 | 0
C(=NOCc1ccccc1)c1cccnc1 | 0 | 58 | 0 | 0 | 0 | 0 | 0 | 0 | 0 | 0 | 0
COc1ccc(-c2cn3c(C)c(C(=O)NC(C)C)sc3n2)cc1 | 0 | 0 | 0 | 0 | 0 | - | - | - | - | - | -
C[C@H]1CN([C@@H](C)CO)C(=O)Cc2cc(NC(=O)Cc3cn(C)c4ccccc34)ccc2O[C@@H]1CN(C)S(=O)(=O)c1cccs1 | 0 | 0 | - | - | 0 | - | - | - | - | - | -
C[C@@H]1CCCCO[C@@H](CN(C)Cc2ccccc2)[C@@H](C)CN([C@@H](C)CO)C(=O)c2cc(NS(=O)(=O)c3ccc(Cl)cc3)ccc2O1 | 0 | 0 | - | - | 0 | - | - | - | - | - | -
CNC(=O)c1ccc(-c2ccccc2)s1 | - | 58 | 0 | 0 | 0 | 0 | ? | 0 | 0 | 0 | 0
c1ccc(CCc2nc(-c3cccnc3)no2)cc1 | - | 59 | 0 | - | 0 | 0 | 0 | 0 | 0 | 0 | 0
C[C@@H]1CCCCO[C@@H](CN(C)Cc2ccc(C(F)(F)F)cc2)[C@@H](C)CN([C@@H](C)CO)C(=O)c2cc(NC(=O)Nc3ccc(C(F)(F)F)cc3)ccc2O1 | 0 | 0 | - | - | 0 | - | - | - | - | - | -
Cc1occc1C(=O)N/N=C/C=C/c1ccccc1 | 0 | - | ? | 0 | - | - | - | - | - | - | -
O=c1ccc2ccccc2c2ccccc12 | 0 | - | - | 0 | - | - | - | - | - | - | -
C[C@H](CO)N1C[C@H](C)[C@@H](CN(C)C(=O)Oc2ccccc2)OCc2ccccc2-c2ccccc2C1=O | - | 0 | - | - | - | - | - | - | - | - | -
COc1ccc(-c2csc(C(O)c3ccc(F)cc3)n2)cc1 (stereo unspecified) | 0 | 60 | - | 0 | 0 | 0 | 0 | 0 | 0 | 0 | 0
COc1cccc(/C=N/n2c(N)nc3ccccc32)c1OC | 0 | 73 | 90 | 0 | - | 0 | 0 | 0 | 0 | 0 | 0
CCCCc1nc2cc(C(=O)N3CCCC3)ccc2o1 | 0 | 0 | 0 | 0 | 0 | - | - | - | - | - | -
Cc1ccc(NC(=O)Nc2cccc(C)n2)c(C)c1 | 0 | 56 | 0 | 39 | 0 | 0 | 0 | 0 | 0 | 0 | 0
Cc1ccsc1CN(C)C(=O)C1CCC(=O)N(CCc2cccc(F)c2)C1 (stereo unspecified) | 0 | 65 | 0 | 0 | 0 | 0 | 0 | 0 | 0 | 0 | 0
Cc1cc(C(=O)Cn2cnc3ccccc3c2=O)c(C)n1C1CC1 | 0 | 65 | 0 | 0 | - | 0 | 0 | 0 | 0 | 0 | 0
Cc1ccccc1NC(=O)NNC(=O)c1ccc2ccccc2c1 | 0 | 0 | 0 | 0 | - | - | - | - | - | - | -
COc1ccc(-c2cc(COc3ccccc3)on2)cc1 | 0 | - | 0 | 0 | - | - | - | - | - | - | -
C=CCn1c(NCc2ccc(OC)cc2O)nc2ccccc21 | 0 | 61 | - | 0 | 0 | 0 | 0 | 0 | 0 | -68 | 0
O=C1c2ccccc2CN1c1ccccc1 | 0 | 55 | - | 0 | 0 | 0 | 0 | 0 | 0 | 0 | 0

Compound activity as filed in PubChem.
